Shown are actives, neighbours in structure and some others; about 3.2% of the full set was active somewhere.
rRNA inh HTS – reduced GFP signal of wild-type E. coli, primary screen, bacterial rRNA inhibitor project, GFP/RFP fluorescence, OD600, single point; GFP signal change (wild-type ribosome), % (concentration not given with the values); E. coli WT GFP vs humanized-ribosome RFP mutants, 24 h; active compounds read low; DMSO median 0, no signal -100; actives 1.6% (n = 350,000);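 active = significant combined selectivity score with lowered wild-type GFP, culture density cut under 30%, mutant RFP and density less affected; inactive = any of these conditions unmet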
PGC1a acetyl inh – inhibitors of PGC1a acetylation signal, primary screen, cell-based, U2OS, AlphaScreen, inhibitor mode. inhibition, % at 15.6 µM. AlphaScreen anti-acetyl-lysine; with virally co-expressed GCN5 acetyltransferase. actives 0.17% (n = 350,000). AID 651687, 2012;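 active = every replicate shows inhibition of at least 40%; inconclusive = mean inhibition at least 40% but some replicate below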
INS-1E GSIS act – GLuc luminescence reporter in INS-1E cells, primary screen for activators of glucose-dependent secretion of insulin. INS-1E GLuc reporter insulin secretion, 2-3 h. activation, % at 16.6 µM. actives 0.61% (n = 370,000). AID 743287, 2014;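 active = lowest replicate activation of at least 40%, so every replicate reaches that level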
CaV13 FRET inh – Disruptors of the CACNA1D IQ motif to Ca2+-dependent inactivation inhibitor domain association, primary screening, Förster resonance energy transfer in intact living …; HEK cells, CFP/YFP FRET ICDI-IQ, plate reader, 10 min; percent FRET-ratio fall versus neutral wells; inhibition, % at 12.3 µM; actives 0.098% (n = 340,000); AID 743397;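 active = mean replicate inhibition of at least 30% and at least 1% of replicates passing that level; inconclusive = only one of the two criteria is met; inactive = neither criterion is met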
ERAP1 inh – human ERAP1 aminopeptidase inhibitors, primary screen, biochemical, single point, plate reader; Endoplasmic reticulum aminopeptidase 1 (Homo sapiens), Q9NZ08; recombinant ERAP1, Leu-AMC fluorescence, 60 min; inhibition, % at 10.7 µM; actives 0.15% (n = 340,000); AID 652197, 2013;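 active = mean replicate inhibition of at least 30%, or all replicates individually reaching that 30% level; inactive = mean below 30% and not every replicate reaching it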
Target sequence (Q9NZ08 whole entry, looked up): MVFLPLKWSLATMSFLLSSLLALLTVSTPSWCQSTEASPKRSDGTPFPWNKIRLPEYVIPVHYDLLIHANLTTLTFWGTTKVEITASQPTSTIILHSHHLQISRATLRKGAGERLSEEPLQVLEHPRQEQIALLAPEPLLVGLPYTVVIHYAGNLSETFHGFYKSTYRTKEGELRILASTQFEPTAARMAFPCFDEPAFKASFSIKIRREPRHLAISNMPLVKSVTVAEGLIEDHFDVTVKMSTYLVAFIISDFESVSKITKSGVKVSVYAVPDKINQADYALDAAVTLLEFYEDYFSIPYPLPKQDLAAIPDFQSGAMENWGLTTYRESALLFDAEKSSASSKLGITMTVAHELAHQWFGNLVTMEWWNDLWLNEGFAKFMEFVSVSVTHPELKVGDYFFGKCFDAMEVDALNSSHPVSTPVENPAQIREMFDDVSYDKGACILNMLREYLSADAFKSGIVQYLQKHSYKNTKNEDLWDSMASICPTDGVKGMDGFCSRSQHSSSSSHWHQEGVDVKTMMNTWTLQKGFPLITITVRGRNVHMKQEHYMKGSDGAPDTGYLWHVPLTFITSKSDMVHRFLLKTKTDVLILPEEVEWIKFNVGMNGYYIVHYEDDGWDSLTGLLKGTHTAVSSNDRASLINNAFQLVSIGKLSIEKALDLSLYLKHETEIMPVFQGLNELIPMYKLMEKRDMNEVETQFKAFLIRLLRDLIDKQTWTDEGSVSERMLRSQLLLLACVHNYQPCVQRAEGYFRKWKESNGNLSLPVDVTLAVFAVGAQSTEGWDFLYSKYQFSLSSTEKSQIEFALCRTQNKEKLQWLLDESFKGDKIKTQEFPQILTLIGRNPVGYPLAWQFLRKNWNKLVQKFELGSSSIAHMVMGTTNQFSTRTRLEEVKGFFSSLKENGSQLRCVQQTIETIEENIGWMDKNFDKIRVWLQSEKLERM
DENV2 CPE – inhibitors of DENV2 cytopathic effect, primary screen, cell-based, plate reader, single concentration; DENV2-infected cells, cytopathic effect rescue; CPE inhibition, % at 9.99 µM; actives 1.7% (n = 350,000); AID 651640, 2012; in the data active = CPE inhibition above about 20%, passing the limit was not always enough; inconclusive = no clear call, values can overlap the other calls; tested in BHK-21 cells
Of the large screens only hits and unclear results are named; the others gave an inactive call; ! = a repeat was not active.

COc1ccc(-c2nnn(CC(=O)N3CCN(c4ccccc4OC)CC3)n2)cc1OC	rRNA inh HTS -17
COc1ccc(C(=O)COC(=O)CSCc2c(C)noc2C)cc1OC	INS-1E GSIS act 55
O=C1[C@H]2[C@@H](c3ccc(Cl)cc3)N3C(=O)N(c4cccc(F)c4)C(=O)[C@@]3(Cc3ccc(Cl)cc3)[C@H]2C(=O)N1C1CCCCC1	none (no result: rRNA inh HTS, INS-1E GSIS act, CaV13 FRET inh, ERAP1 inh, DENV2 CPE)
CCC1(C)Cc2ccccc2-c2nc(SCC(N)=O)[nH]c(=O)c21 (stereo not given)	none
C[C@H](CO)N1C[C@H](C)[C@H](CN(C)C(=O)NC2CCCC2)Oc2ncc(/C=C/c3ccccc3)cc2C1=O	none (no result: CaV13 FRET inh)
COC(=O)C[C@H]1CC[C@@H]2[C@@H](COc3ccc(NC(=O)c4ccc(F)c(F)c4)cc3C(=O)N2C)O1	none (no result: CaV13 FRET inh)
COCC(=O)Nc1ccc2c(c1)OC[C@@H](C)N(Cc1cccc(F)c1)C[C@@H](C)[C@@H](OC)CN(C)C2=O	none (no result: CaV13 FRET inh)
CCOc1ccc2oc(C(=O)N(C)CC(=O)Nc3ccc(OCC)c(OCC)c3)c(C)c2c1	rRNA inh HTS -28.2, DENV2 CPE inconclusive
O=C(N/N=C/c1ccco1)c1ccc(N2CCCC2=O)cc1	none (no result: rRNA inh HTS, ERAP1 inh, DENV2 CPE)
Cc1cc(C)cc(N(C(=O)C(F)(F)F)C(C(=O)NC2CCCCC2)c2cccs2)c1 (stereo not given)	INS-1E GSIS act 47 (no result: rRNA inh HTS, ERAP1 inh, DENV2 CPE)
Nc1[nH]c(C(=O)c2ccc(Cl)cc2)c(-c2ccc(Br)cc2)c1C(=O)NCCc1c[nH]c2ccccc12	none (no result: rRNA inh HTS, PGC1a acetyl inh)
CO[C@@H]1CN(C)C(=O)c2ccc(NC(=O)c3ccno3)cc2OC[C@@H](C)NC[C@@H]1C	none (no result: PGC1a acetyl inh, CaV13 FRET inh)
COc1ccc(Cl)cc1C(Nc1cccnc1)c1ccc2cccnc2c1O (stereo not given)	rRNA inh HTS -23.3
O=C(NCCc1c[nH]c2ccccc12)/C(=C\c1cccnc1)NC(=O)c1ccco1	none (no result: PGC1a acetyl inh)
CC(C)(C)C1CCC(OCC(O)CN2CCN(Cc3ccccc3)CC2)CC1 (stereo not given)	none
C[C@@H]1CN([C@@H](C)CO)C(=O)c2cc(C#CC3CC3)cnc2O[C@@H]1CN(C)C(=O)Nc1ccccc1	none (no result: CaV13 FRET inh)
CCOc1ccc2[nH]c3ncccc3c(=O)c2c1	DENV2 CPE 30.2 (no result: PGC1a acetyl inh)
CN(C)CC(=O)N1CC[C@@H]2[C@@H](CO)N(C)c3ccc(Br)cc3[C@@H]21	none (no result: CaV13 FRET inh, ERAP1 inh)
C[C@H](CO)N1C[C@H](C)[C@@H](CN(C)C(=O)CCN2CCCCC2)Oc2ncc(C#Cc3ccccc3)cc2C1=O	none (no result: CaV13 FRET inh)
Cc1ccccc1-n1c(-c2ccc3ccccc3n2)n[nH]c1=S	rRNA inh HTS -33 (no result: PGC1a acetyl inh)
Cc1cccc(S(=O)(=O)N[C@@H]2CC[C@@H](CCNC(=O)c3cnccn3)O[C@@H]2CO)c1	DENV2 CPE 31 (no result: CaV13 FRET inh)
COc1ccc(C(CCN2CCN(c3ccccc3)CC2)c2c(OC)cc(OC)c3c(-c4ccccc4)cc(=O)oc23)cc1 (stereo not given)	DENV2 CPE 59
C[C@@H]1CN([C@H](C)CO)C(=O)Cc2cc(NC(=O)CCCN(C)C)ccc2O[C@H]1CN(C)C(=O)Nc1ccc2c(c1)OCO2	none (no result: CaV13 FRET inh)
Cc1cccc(C)c1NC(=O)C1(C)CSCC(=O)N1Cc1cccc(F)c1 (stereo not given)	none (no result: PGC1a acetyl inh, ERAP1 inh)
COC(=O)N1CCCCC1c1cc(C(=O)Nc2ccc(OC)cc2C)no1 (stereo not given)	DENV2 CPE 50.6
O=C(C[C@H]1CC[C@@H](NC(=O)c2ccncc2)[C@H](CO)O1)NCC1CCCCC1	none (no result: CaV13 FRET inh)
COc1ccccc1N1CCN(C(=O)CSc2nc3ccccc3[nH]2)CC1	rRNA inh HTS -41
CNC(=O)/C(C#N)=C/c1c(N(Cc2ccccc2)Cc2ccccc2)nc2c(C)cccn2c1=O	none (no result: rRNA inh HTS, ERAP1 inh, DENV2 CPE)
CC(C)NC(=O)N1C[C@H]2[C@@H](c3ccccc31)[C@H](CO)N2C(=O)Nc1ccccc1	none (no result: CaV13 FRET inh, ERAP1 inh, DENV2 CPE)
COc1ccc(CC(=O)OCC(=O)N2CCc3ccccc32)cc1OC	INS-1E GSIS act 121
CNC[C@H]1Oc2ccc(NC(=O)Cn3cnnn3)cc2C(=O)N([C@@H](C)CO)C[C@H]1C	DENV2 CPE 32 (no result: CaV13 FRET inh)
CCCC(=O)N1CCC2(CC1)CN(C(=O)C1CCOCC1)[C@@H](CO)c1[nH]c3cc(OC)ccc3c12	none (no result: CaV13 FRET inh, ERAP1 inh)
CCOC(=O)[C@H]1[C@H]2COc3ccccc3[C@@H]2N2C(=O)[C@@H](CO)NC(=O)[C@@]12C	DENV2 CPE 28.9 (no result: PGC1a acetyl inh)
C[C@@H]1CN([C@@H](C)CO)C(=O)c2cc(NC(=O)Cn3cnnn3)ccc2O[C@@H]1CN(C)Cc1ccncc1	none (no result: CaV13 FRET inh)
COc1ccc(C#Cc2ccc([C@@H]3[C@H]4CN(C(=O)Nc5cccc(F)c5)CCCCN4[C@H]3CO)cc2)cc1	none (no result: CaV13 FRET inh, ERAP1 inh)
CC(=O)c1cccc(NC(=O)COC(=O)C2CCCN2C(=O)c2cccs2)c1 (stereo not given)	rRNA inh HTS -18
COc1cc(CN(C)c2ccc(S(=O)(=O)N3CCCC3)cn2)ccc1OC(F)F	INS-1E GSIS act 44.3 (no result: PGC1a acetyl inh)
O=C1NCCOCn2nncc2CC[C@H]1Cc1ccc(Cl)cc1	none (no result: PGC1a acetyl inh, CaV13 FRET inh, ERAP1 inh, DENV2 CPE)
CCCNC(=O)Nc1ccc2c(c1)C(=O)N(C)C[C@H](OC)[C@@H](C)CN(Cc1ccccc1)[C@@H](C)CO2	none (no result: CaV13 FRET inh, ERAP1 inh, DENV2 CPE)
CC(=O)N1[C@@H]2Cn3c(cccc3=O)[C@H]1[C@@H](C(=O)N[C@@H](C)c1ccccc1)[C@@H]2CO	none (no result: CaV13 FRET inh)
CNc1nc(N/N=C/c2ccc([N+](=O)[O-])cc2)nc(Nc2ccccc2)n1	rRNA inh HTS -40 (no result: PGC1a acetyl inh)
C[C@@H]1CCCCO[C@H](CN(C)CC2CCCCC2)[C@@H](C)CN([C@H](C)CO)C(=O)c2cc(NC(=O)CCC(F)(F)F)ccc2O1	DENV2 CPE 52.2 (no result: CaV13 FRET inh, ERAP1 inh)
C[C@@H]1CCCCO[C@@H](CN(C)S(=O)(=O)c2cn(C)cn2)[C@H](C)CN([C@H](C)CO)C(=O)c2cc(NS(=O)(=O)c3ccc(F)cc3)ccc2O1	DENV2 CPE inconclusive (no result: PGC1a acetyl inh, CaV13 FRET inh)
COc1cccc(-c2ccc([C@H]3[C@@H](CO)N4CCCCN(C(=O)c5ccc(F)cc5)C[C@H]34)cc2)c1	DENV2 CPE 43 (no result: CaV13 FRET inh)
COc1cccc(C(=O)N[C@H](C(=O)N2CCC[C@H]2C(=O)NCCc2ccccc2Cl)C2CCCCC2)c1	DENV2 CPE 28.6 (no result: PGC1a acetyl inh)
CCOC(=O)C1=CCN(S(=O)(=O)c2ccc(C)cc2)[C@H]1c1ccccc1Cl	rRNA inh HTS -29
C[C@@H]1CN([C@H](C)CO)C(=O)c2cc(NC(=O)Cn3cnnn3)ccc2O[C@H]1CN(C)Cc1ccc(-c2ccccc2)cc1	none (no result: CaV13 FRET inh)
CN1CCN(C(=O)C[C@H]2C[C@H]3c4cc(NC(=O)NC5CCCC5)ccc4O[C@H]3[C@H](CO)O2)CC1	none (no result: CaV13 FRET inh)
